JMJD2C inh = inhibitors of GASC-1 histone demethylase, primary screen, biochemical, fluorescence, DELFIA europium; Lysine-specific demethylase 4C (Homo sapiens), Q9H3R0; GST-JMJD2C(1-420) H3K9me3 demethylation; inhibition, % at 2.35 µM; 330,000 tested, 0.069% active; AID 2099, 2009;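 active means more than half of a compound's replicate wells show inhibition beyond 50%, single wells judged on their own value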;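 further: signal counts dimethyl H3K9 product captured on neutravidin plate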
KLK7 zymogen act = proKLK7 zymogen activators, primary screen, biochemical, fluorescence intensity; Kallikrein-7 (Homo sapiens), P49862; purified proKLK7, EDANS-DABCYL substrate fluorescence; 100% is mature enzyme control, 0% vehicle; activation, % at 7 µM; 370,000 tested, 0.9% active; AID 652039, 2013;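 active means activation above the mean of all tested compounds plus 3 SD, computed per campaign excluding outliers beyond control limits, cut at about 13% in these data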
Target sequence (P49862 whole entry, looked up): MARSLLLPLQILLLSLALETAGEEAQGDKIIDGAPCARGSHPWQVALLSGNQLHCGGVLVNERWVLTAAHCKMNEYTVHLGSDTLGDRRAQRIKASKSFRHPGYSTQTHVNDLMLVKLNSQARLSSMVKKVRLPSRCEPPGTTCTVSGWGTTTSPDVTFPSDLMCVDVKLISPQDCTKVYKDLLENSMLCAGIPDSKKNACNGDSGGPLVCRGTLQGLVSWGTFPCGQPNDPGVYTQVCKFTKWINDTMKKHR
PP5 primary = PP5 phosphatase inhibitors, primary screen, biochemical, fluorescence; Serine/threonine-protein phosphatase 5 (Homo sapiens), P53041; purified PP5c, OMFP substrate fluorescence; inhibition, % at 6.7 µM; 320,000 tested, 0.18% active; AID 1987, 2009;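 active means inhibition above the campaign's mean inhibition across all tested compounds plus 3 SD, cut at about 9.5% in these data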
PG9 Ab binder = binders of HIV-1 gp120 antibody PG9, primary screen, biochemical, TR-FRET; HIV-1 gp120 / PG9 antibody interaction; TR-FRET gp120-PG9 antibody binding; inhibition, % at 6.7 µM; 360,000 tested, 0.43% active; in the data active means inhibition above about 8.5%
PP1 inh = PP1-alpha phosphatase inhibitors, primary screen, counter-screen for PP5 inhibitor project, biochemical, fluorescence, OMFP substrate, single point; Serine/threonine-protein phosphatase PP1-alpha catalytic subunit (Homo sapiens), P62136; purified PP1alpha; inhibition, % at 6.7 µM; 320,000 tested, 0.9% active;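 active means inhibition above the mean inhibition of all tested compounds plus 3 SD, computed separately for each screening campaign, cut at about 15% in these data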
Rev-erbA mod = modulators of Rev-erb alpha DNA binding, primary screen, biochemical, FITC-DNA, fluorescence polarization, uHTS. Nuclear receptor subfamily 1 group D member 1 (Homo sapiens), P20393. Rev-erbα–FITC-DNA binding, 90 min. activity, % at 10 µM. 370,000 tested, 0.79% active;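 active means activity above about 14%, limit read from the data; passing the limit was not always enough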
Rev-erbA confirm = modulators of Rev-erb alpha DNA binding, confirmation, biochemical, FITC-DNA, fluorescence polarization, single point. 90 min. shares compounds with Rev-erbA mod. activation, % at 25 µM. 3,000 tested, 61% active. AID 1259319, 2017;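 active means activation at or above a set limit, or at least 3 SD above the negative control mean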
RORg counter = modulation of RORgamma DNA binding, dose response, counter-screen for Rev-erb alpha modulator project, biochemical, fluorescence polarization, FITC-DNA; shares compounds with Rev-erbA mod; purified RORgamma protein-FITC-DNA binding; IC50, µM; 910 tested, 8% active;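 active means Compounds whose fitted half-maximal concentration for disrupting protein-DNA binding is below 10 micromolar; the record names Rev-erb in its text, so the target is in doubt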
Hits are given with their value; . = inactive; / = not tested or not shown. The list is not random: actives were taken first. Their share in the collection is about 2.8%.

SMILES | JMJD2C inh | KLK7 zymogen act | PP5 primary | PG9 Ab binder | PP1 inh | Rev-erbA mod | Rev-erbA confirm | others
COc1ccc(OC)c(-c2cc(C(=O)Nc3cc(C)n(Cc4ccc(Cl)cc4)n3)no2)c1 | . | . | . | . | . | 16 | .
O=C(CSc1nc2c(c(C(F)(F)F)n1)CCc1ccccc1-2)NCc1ccc(F)cc1 | . | . | . | . | . | 59.9 | .
CCOC(=O)c1sc2nc(C(C)C)c3c(c2c1N)CC(C)(C)OC3 | . | . | . | . | . | 23 | .
CCOC(=O)c1c(NC(=O)c2cccc(N3C(=O)CCC3=O)c2)sc(C)c1C | . | . | . | . | . | . | /
O=C(Nc1cccc(C(F)(F)F)c1)c1cc(Br)cc2c1OCC2 | / | . | . | . | . | 28.4 | 30.5 | RORg counter=4.46
CCCCCCc1ccc(NC(=O)[C@@H]2CC=C[C@@H]3CCN(Cc4ccccc4)C(=O)[C@@H]32)cc1 | / | / | / | / | / | . | /
CCOC(=O)c1cc(-c2ccc3c(c2)OCO3)nc2onc(C)c12 | . | . | . | . | . | 33 | .
COc1cccc(N=Cc2c(O)n(-c3cccc(C)n3)c(=O)c3ccccc23)c1 | . | . | . | . | . | . | /
COC(=O)[C@]12C[C@H](CC(=O)NCc3cccc4ccccc34)C(=O)N(CCc3ccc(OC)c(OC)c3)C1=C[C@H](C(C)(C)C)O[C@@H]2C | / | . | / | . | / | . | /
C/C(=C/c1oc2ccc(O)cc2c1[N+](=O)[O-])N(C)C | . | . | . | . | . | 22.5 | 25.5
CC1CC(C)CN(C(=O)C2CCN(c3cncnc3)CC2)C1 (centres undefined) | / | . | / | / | / | . | /
CCCn1c(SCN2C(=O)c3ccccc3C2=O)nc2cc(Cl)ccc2c1=O | . | . | . | . | . | 39 | .
Cc1ccnc(NS(=O)(=O)c2ccc(NC(=O)c3cc(-c4ccc(Br)cc4)nc4ccccc34)cc2)n1 | . | . | . | . | . | 39.4 | 17.2
COc1ccc(-c2nc3ccc(Br)cn3c2Cc2ccccc2C(F)(F)F)cc1OC | / | . | / | . | / | 15.8 | .
COc1cc(/C=C/C(=O)OCC(=O)NCc2cccs2)ccc1OC(F)F | . | . | . | . | . | . | /
COc1ccc(-c2c(C#N)c(C)nc3c2C(=O)c2ccccc2-3)cc1 | . | . | . | . | . | 150.6 | 122.2
Nc1cc(N)cc(-c2nc3ccccc3[nH]2)c1 | . | . | . | . | . | . | /
CCOC(=O)[C@]12CCCC3=C1N(CCC3)C(=O)[C@@H](CC(=O)N1CCOCC1)C2 | / | . | / | / | / | . | /
O=c1c2ccccc2sc2ccc(Cl)cc12 | . | . | . | . | . | 79.9 | 77.4 | RORg counter=.
CCCN1C(=O)/C(=C2/C=Cc3ccccc3N2CC)SC1=S | . | . | . | . | . | . | /
CCN1C(=O)/C(=C\N2CCCc3ccccc32)SC1=S | . | . | . | . | . | . | /
COc1ccc(OC)c(S(=O)(=O)N(CCc2ccc(OC)c(OC)c2)Cc2cccs2)c1 | / | . | / | / | / | . | /
O=C(Cn1c2ccccc2c(=O)c2ccccc21)Nc1cccc(F)c1 | . | . | . | . | . | 28.0 | .
c1ccc(-c2cnn3c(-c4ccccc4)c(-c4ccccc4)nc3n2)cc1 | / | . | / | . | / | 123 | .
Cc1cccc(NC(=O)c2cc3c(n(-c4ccccc4)c2=O)CCCC3=O)n1 | . | . | / | . | / | . | /
COCCN(C(=O)COC(=O)c1ccccc1NCc1ccco1)c1c(N)n(Cc2ccccc2)c(=O)[nH]c1=O | . | . | . | . | . | . | /
CC1(C)Cc2nc3[nH]c(=S)n(-c4ccccc4)c(=O)c3cc2CO1 | . | . | . | . | . | . | /

Bioassay records deposited in PubChem BioAssay by several laboratories.
